# Assay outcomes (PubChem)
# PMP22 txn prim – modulators of PMP22 gene transcription in S16 Schwann cells; S16 Pmp22-F2sN Schwann cells, FLuc/NLuc coincidence luminescence, 24 h; Potency, µM (titrated, usually from 57.5 µM), inactives show at the highest dose activity change, negative = inhibition, usual class: inhibitors; actives 2% (n = 43,000); AID 1508649; active means clear falling dose curves in both reporters; inconclusive means both reporters move, but less clearly or upward; inactive means either reporter flat; the % is the NLuc reporter signal; further: potency means the concentration at half of the fitted maximal effect; on the % scale 0 is the no-effect control and ±100 the full control effect
#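 S16(c9) Schwann cells with FLuc/NLuc coincidence reporter in the Pmp22 3' UTR; compounds pin-transferred, 24 h at 37C. Dual-luciferase read: FLuc first, then NLuc after Stop&Glo, each 10 min at room temperature.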
# mTORC1 inh – mTORC1 pathway inhibition measured by phospho-rpS6; actives 0.78% (n = 44,000); Tsc2-/- p53-/- MEF, phospho-rpS6 immunofluorescence/PI, 24 h; Potency, µM (top dose mostly 38.3 µM), without a hit: top-dose activity change, negative = inhibition, actives largely listed as inhibitors;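 further: potency means the concentration at half of the fitted maximal effect; plate controls were DMSO for no effect and rapamycin for full effect; nearly all actives have a fitted effect of over 50% in size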
#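 Plate MEFs (Tsc2-/-, p53-/-, empty vector) in DMEM/10% FBS; after 24 h add compound, incubate 24 h at 37 degree Celsius; fix in PFA/TX-100, block, stain phospho-rpS6 and 10 uM PI; scan at 488 nm; report % positive cells.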
# S16 viability – toxic to S16 Pmp22-F2sN Schwann cells; S16 Pmp22-F2sN Schwann cells viability, CellTiter-Glo, 24 h; Potency, µM (highest dose often 57.5 µM), for inactives: at the highest dose activity change, negative = cytotoxicity, actives largely listed as cytotoxic; actives 0.48% (n = 43,000); AID 1508642; further: potency means the concentration at half of the fitted maximal effect; on the % scale 0 is the no-effect control and ±100 the full control effect; nearly all actives have a fitted effect of over 65% in size
#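 Seed 500-1,000 S16 Pmp22-F2sN cells per well in phenol-red-free DMEM with 10% heat-inactivated FBS; pin-add 23 nL compound; incubate 24 h at 37C; add CellTiter-Glo, wait 15 min protected from light; read luminescence.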
# SKOV3 invasion – blocks SKOV3ip1 adhesion and invasion in omental model; SKOV3ip1-GFP adhesion/invasion on 3D omental model, fluorescence; Potency, µM (highest dose often 45.8 µM), for the others: at the highest dose activity change, negative = inhibition, usual class: inhibitors; actives 0.1% (n = 46,000); AID 1963576;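 further: potency means the concentration at half of the fitted maximal effect; plate controls were DMSO wells for no effect and tomatine positive control wells for full effect; nearly all actives have a fitted effect of over 65% in size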
#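 qHTS, 4-pt dose (0.36-46 umol/L); SKOV3ip1-GFP, 1,200 cells/well, no FBS; primary omental fibroblast/mesothelial co-culture 48 h pre-grown; 2 h RT + 16 h 37 C; PBS wash, 4% PFA; GFP count 488/509 nm.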
# NLuc sat counter – counter-screen for PMP22 expression modulators: NanoLuc inhibition, saturating substrate | shares compounds with PMP22 txn prim | Secreted NLuc enzyme (filtered S16 cell medium), Nano-Glo luminescence | Potency, µM (series often up to 57.5 µM), for inactives: top-dose activity change, negative = inhibition, usual class: inhibitors | actives 4% (n = 690) | AID 1508638; further: potency means the concentration at half of the fitted maximal effect; on the % scale 0 is the no-effect control and ±100 the full control effect
# NLuc Km counter – NanoLuc inhibition at Km substrate, PMP22 artifact check; secreted NLuc enzyme, coelenterazine luminescence, Km conditions; shares compounds with PMP22 txn prim; actives 5% (n = 690); AID 1508639; Potency, µM (highest dose often 57.5 µM), for the others: at the highest dose activity change, negative = inhibition, hits mostly inhibitors; further: potency means the concentration at half of the fitted maximal effect; on the % scale 0 is the no-effect control and ±100 the full control effect
# FLuc counter – firefly luciferase enzyme inhibition artifact for PMP22 screen. shares compounds with PMP22 txn prim. purified P. pyralis FLuc, luminescence, 10 min. Potency, µM (doses to about 57.5 µM), for inactives: top-dose activity, negative = inhibition, usual class: inhibitors. 690 tested, under 10 active; further: % of control where 0% means no effect
# Target sequence (P08659 whole entry, looked up): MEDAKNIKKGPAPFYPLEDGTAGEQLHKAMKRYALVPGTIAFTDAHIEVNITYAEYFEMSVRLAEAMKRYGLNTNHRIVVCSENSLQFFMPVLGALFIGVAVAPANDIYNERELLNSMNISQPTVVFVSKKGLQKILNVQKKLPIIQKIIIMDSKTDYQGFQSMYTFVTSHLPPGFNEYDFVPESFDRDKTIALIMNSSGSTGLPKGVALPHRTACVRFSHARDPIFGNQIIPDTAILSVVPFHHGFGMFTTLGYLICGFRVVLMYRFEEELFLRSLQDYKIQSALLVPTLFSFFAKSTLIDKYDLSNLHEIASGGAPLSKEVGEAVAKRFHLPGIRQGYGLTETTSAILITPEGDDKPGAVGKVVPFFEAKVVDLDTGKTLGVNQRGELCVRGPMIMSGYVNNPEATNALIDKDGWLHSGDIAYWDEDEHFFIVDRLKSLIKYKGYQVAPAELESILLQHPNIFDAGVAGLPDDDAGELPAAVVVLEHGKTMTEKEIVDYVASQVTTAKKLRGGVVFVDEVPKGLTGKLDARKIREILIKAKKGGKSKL
# S16 F2sN tox cnf – confirmation of cytotoxicity in S16 Pmp22-F2sN Schwann cells (luciferase reporters placed in the Pmp22 gene) | shares compounds with PMP22 txn prim | S16 Schwann cells viability, CellTiter-Glo ATP luminescence, 24 h | AID 1508641 | actives 7% (n = 690) | Potency, µM (series often up to 57.5 µM), without a hit: at the highest dose activity change, negative = viability loss, most hits filed as cytotoxic; further: potency means the concentration at half of the fitted maximal effect; on the % scale 0 is the no-effect control and ±100 the full control effect
# PMP22 txn conf – confirmation of modulators of PMP22 gene transcription in S16 cells. actives 22% (n = 690). S16 Schwann cells Pmp22-F2sN, dual luciferase, 24 h. Potency, µM (titrated, usually from 57.5 µM), for the others: at the highest dose activity change, negative = inhibition, hits mostly inhibitors. AID 1508646. shares compounds with PMP22 txn prim; active means clear falling dose curves in both reporters; inconclusive means both reporters move, but less clearly or upward; inactive means either reporter flat; the % is the FLuc reporter signal; further: potency means the concentration at half of the fitted maximal effect
# Starred values were filed as active, the others as inactive; i = inactive; ? = inconclusive; / = no result given; [ ] = dose if it differs, or a comment. The list is not random: actives were taken first. Their share in the collection is about 2.6%. Unless noted, the call rests on the fitted dose curve; in most records, active means well fitted curve in the direction sought with a large enough effect; inconclusive means small, poorly fitted or top-dose-only effect, or another doubt; inactive means no such curve, though single readings can be large; an effect the other way counts as inactive or inconclusive.
SMILES,PMP22 txn prim,mTORC1 inh,S16 viability,SKOV3 invasion,NLuc sat counter,NLuc Km counter,FLuc counter,S16 F2sN tox cnf,PMP22 txn conf
CNC(=O)[C@H](CC1=CN=C2C=CCC=C12)NC(=O)[C@@H](CC(=O)NO)CC(C)C,/,/,/,-6%,/,/,/,/,/
COc1ccc(CNC(=O)C2CCCN(c3nnc(C)c4c(C)n(-c5ccc(C)cc5)nc34)C2)cc1 (stereo not drawn),17µM*,-14%,?,-29%,?,?,-4%,?,?
O=C(Nc1nc2ccccc2n1CCOc1ccccc1Cl)c1ccccc1,?,-4%,8%,-8%,/,/,/,/,/
Cc1cccc(NC(=O)c2c(Br)sc3c2CCCC3)c1,?,0%,-1%,-8%,/,/,/,/,/
CNC(=O)c1ccc(N2C(=S)N(c3cnc(C#N)c(C(F)(F)F)c3)C(=O)C23CCC3)cc1F,/,/,/,-6%,/,/,/,/,/
COc1cccc(NC(=O)N(Cc2c[nH]c3ccccc23)C2CCCCCC2)c1,20µM*,-12%,-26%,0%,15µM*,?,1%,14%,?
COc1ccc(NC(=O)C2CCCN(c3nnc(C)c4c(C)n(-c5ccccc5)nc34)C2)cc1Cl (stereo not drawn),20µM*,?,?,?,-9%,-1%,28%,43µM*,?
CC(=O)N1c2c(cc(Br)cc2S(=O)(=O)Nc2ccc(OC(F)(F)F)cc2)CC1C (stereo not drawn),16µM*,?,-24%,15%,22µM*,1.5µM*,-5%,3%,-30%
COc1ccc2nc(NC(=O)c3nc(S(=O)(=O)Cc4ccc(C)cc4)ncc3Cl)sc2c1,7.3µM*,?,28µM*,?,-5%,4%,3%,17%,29%
COc1ccc(NC(=O)c2c(C)oc3ccc(O)c(CN4CCCC(C)C4)c23)cc1 (stereo not drawn),/,?,/,3%,/,/,/,/,/
CCc1ccc(NC(=O)CSc2nc3nccnc3c(=O)n2CCc2c[nH]c3ccccc23)cc1,?,0%,5%,9%,/,/,/,/,/
C[C@]12CC[C@H](O)CC1=CC[C@@H]1[C@H]2CC[C@]2(C)C(c3cccnc3)=CC[C@H]12,/,/,/,-14%[23.2 µM],/,/,/,/,/
Cc1cc(C)cc(-n2c(SCC(=O)Nc3nnc(C)s3)nc3c([nH]c4ccccc43)c2=O)c1,16µM*,0%,14%,14%,?,?,4%,-5%,?
Cc1ccc(C)c(NC(=O)Cn2c(=O)n(Cc3ccco3)c(=O)c3oc4ccccc4c32)c1,12µM*,5%,-2%,4%,-17%,3%,0%,-24%,?
Cc1ccc(Cl)cc1NC(=O)c1oc2ccc(S(=O)(=O)N3CCCCC3)cc2c1C,-9%,-10%,-1%,9%,/,/,/,/,/
